From PubChem BioAssay AID463 (The Scripps Research Institute Molecular Screening Center, 2006)
The whole screen tested about 56,000 compounds, of which about 710 (1.3%) were called active. For the sample, actives were picked, then their nearest neighbours and some compounds at random. Unmarked numbers belong to inactive results.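 The calls were made as follows: active = inhibition above the mean inhibition of all tested compounds plus 3 SD (cut at about 28% in these data); inactive = the rest.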

Test: cytotoxicity toward Jurkat T cells, primary screen, cytotoxicity control, cell-based, Jurkat E6.1, 60K MLSMR library (AID 463)
Settings: Jurkat E6.1 viability, ATP luminescence, 48 h; at 4 µM; active compounds read high

Compound | inhibition
Cc1cnc(C(=O)OCC(=O)Nc2ccc(Cl)cc2Cl)cn1 | 7.4%
COc1ccc(-n2nnc3c(=O)n(CC(=O)OCc4ccccc4)cnc32)cc1 | 7%
O=C(CSc1nc2c(cnn2-c2ccc(F)cc2)c(=O)[nH]1)N1CCCCCC1 | 2.5%
CCc1cc(=O)oc2cc(OCC(=O)N3CCCc4ccccc43)ccc12 | -8.4%
CCOc1c(OC)cc(C2C(C#N)=C(N)Oc3n[nH]c(-c4ccncc4)c32)cc1OC (configuration not stated) | -1.9%
CN1CCN(c2ccc(NC(=O)COc3ccc(Cl)cc3Cl)cc2)CC1 | -0.1%
CC(=O)Oc1ccc2c(C)c(CC(C)O)c(=O)oc2c1 (configuration not stated) | -1.3%
CC(=O)Nc1cccc(Oc2cc(C#N)c(C#N)cc2N2CCOCC2)c1 | 1.2%
Nc1nonc1-c1nc2ccccc2n1CCC(=O)O | 1.7%
Cc1ccccc1C(=O)NCCN=C1NS(=O)(=O)c2ccccc21 | 3.3%
COc1ccccc1-n1nnnc1S(=O)(=O)Cc1ccc(Cl)cc1 | 53.4% (active)
CCOc1ccc(Cn2nnc(C(=O)NCc3ccccc3)c2N)cc1 | 2.3%
O=C(O)CCSc1nnc(-c2ccccc2)n1-c1ccccc1 | -2.8%
COc1nc(Oc2ccc(=O)n(C)n2)nc(N(C)C)n1 | 4.9%
CCOC(=O)CNC(=O)CSc1nnnn1-c1cc(C)ccc1C | -1.2%
COc1cccc(OC)c1C(=O)Nc1nnc(C(C)C)s1 | 5.1%
CCN(c1ccccc1)S(=O)(=O)c1ccc(N)cc1 | -3.3%
O=C(Oc1cccnc1)c1cc2ccccc2oc1=O | 4.5%
Nc1nnc(SCCN2C(=O)c3ccccc3S2(=O)=O)s1 | -1%
CC(C)Cc1cc(C(=O)Nc2cc(Br)ccc2O)no1 | 60.7% (active)
O=C(Nc1cc(N2CCOCC2)ncn1)NC1(C(F)(F)F)Oc2ccc(Cl)cc2O1 (configuration not stated) | 72.6% (active)
CC1CCCN(Cc2nc3c(c(=O)n(C)c(=O)n3C)n2CC(=O)c2ccccc2)C1 (configuration not stated) | 4.9%
CCc1nnc(NC(=O)C2CCCN2S(=O)(=O)c2ccccc2)s1 (configuration not stated) | 2.3%
CCCOC(=O)c1[nH]c2c(c1C)C(=O)CC(c1cc(OC)c(OC)c(OC)c1)C2 (configuration not stated) | 45.9% (active)
CCOc1ccc2nc(SC(CC)C(=O)Nc3cc(C)on3)sc2c1 (configuration not stated) | 1%

Compound | inhibition
COc1ccc(-c2cc(C(F)(F)F)n3nc(C(=O)N4CCOCC4)c(Cl)c3n2)cc1 | -9.2%
O=S(=O)(Nc1ccc2nc(-c3ccco3)[nH]c2c1)c1ccccc1 | 4.2%
O=C(Nc1ccc(S(=O)(=O)N2CCCC2)cc1Cl)C1=COCCO1 | 10.5%
COc1ccc(C(=O)Nc2ccc(S(=O)(=O)Nc3onc(C)c3C)cc2)cc1OC | -3.3%
CCOc1ccc(Cn2nnc(C(=O)Nc3ccc(OC)cc3OC)c2N)cc1 | -5.8%
CCOc1cccc(-c2nnc3sc(COc4ccc(OC)cc4)nn23)c1 | -3%
Cc1ccc(S(=O)(=O)C2(S(=O)(=O)c3ccc(C)cc3)CCCC2)cc1 | 84% (active)
O=C(O)c1ccc(F)c(S(=O)(=O)Nc2ccccc2)c1 | 6.8%
CCc1nnc(NC(=O)CSc2nnc(-c3ccncc3)n2Cc2ccccc2)s1 | -9.3%
CCOC(=O)C1CCN(C(c2cc3cc(C)cc(C)c3[nH]c2=O)c2nnnn2C2CCCCC2)CC1 (configuration not stated) | -0.3%
CC(C)Oc1ccc(C(=O)Nc2cc(=O)n(C)c(=O)n2C)cc1 | 2.6%
CCC(c1nnnn1Cc1ccccc1)N(Cc1cc2cc(OC)ccc2[nH]c1=O)CC1CCCO1 (configuration not stated) | -4.6%
Cc1ccc2nc(-c3ccc(SCC(=O)Nc4cc(C)on4)nc3)[nH]c2c1 | -5.8%
CC(C)CNC(=O)c1cc(-c2ccc(Br)cc2)on1 | 1.8%
CCC(=O)c1ccc(OCC(O)CN2C(=O)NC(C)(C)C2=O)cc1 (configuration not stated) | -6.4%
COc1ccc(C(c2nnnn2C2CCCCC2)N2CCN(c3ccccc3F)CC2)cc1 (configuration not stated) | -5.7%
Cc1cc(Nc2cccc(C)c2C)n2ncnc2n1 | 2.2%
CC(C)Cc1cc(C(=O)NCCc2ccccc2)no1 | 6%
COc1ccc(Nc2oc(-c3ccccc3Cl)nc2C#N)cc1 | 85.4% (active)
O=C(c1cccc(S(=O)(=O)N2CCOCC2)c1)N1CCOCC1 | 0%
CCOC(=O)c1cnc(SCC(=O)NCc2ccco2)nc1N | -0.1%
COc1c(C)cccc1C(=O)Nc1cc(Cl)ccc1N1CCOCC1 | -1%
Cc1ccc(S(=O)(=O)NCc2csc(C)n2)c(C)c1 | -3.9%
COc1cccc(N2CCN(C(=O)C3CCCN(S(=O)(=O)c4cnc[nH]4)C3)CC2)c1 (configuration not stated) | 0.4%
Cc1ccccc1CN1CCN(C(=O)c2cccc(F)c2)CC1 | -5%

Compound | inhibition
COc1ccc(OC)c(N=Cc2c(O)[nH]c3ccccc23)c1 | -1%
CCOC(=O)C1=C(C)N=c2s/c(=C\C(=O)OC)c(=O)n2C1c1ccc(OC)cc1 (configuration not stated) | 6%
O=C(c1cccc(C(=O)N2CCN(c3ccc(F)cc3)CC2)c1)N1CCN(c2ccc(F)cc2)CC1 | 37.4% (active)
O=C(CN1CCN(S(=O)(=O)c2ccc(F)cc2)CC1)Nc1ccccc1F | -6%
Cc1ccccc1OCC(=O)Nc1ccc(N2CCN(C(=O)C(C)C)CC2)c(Cl)c1 | 30.2% (active)
Nc1nonc1-c1nc2ccccc2n1Cc1ccc(F)cc1 | 20.3%
CCC(=O)Nc1ccc(C(=O)Nc2ccc3c(c2)C(=O)N(CC2CCCO2)C3=O)cc1 (configuration not stated) | -3.3%
COc1ccc(-n2nnnc2SCC(=O)c2ccc(OC)c(OC)c2)cc1 | 7.1%
CCOC(=O)c1c(-c2ccc(C)cc2C)csc1NC(=O)CSc1nnnn1C | 28.5% (active)
Cc1cc(C)n(-c2ccc(Cl)c(C(=O)O)n2)n1 | -4.6%
O=C1c2ccccc2-c2ncnc3c(N4CCOCC4)cc(N4CCOCC4)c1c23 | 6.4%
COc1ccccc1NC(=O)CN1CCN(S(=O)(=O)c2ccc(Br)cc2)CC1 | -0.3%
OCCNCCCCOc1ccccc1F | 3%
O=C(CS(=O)(=O)c1cn(Cc2ccc(Cl)cc2)c2ccccc12)N1CCOCC1 | 5.9%
Cc1nn(CC(=O)Nc2ccc3c(c2)nc(CN2CCCCC2)n3C)c(=O)c2ccccc12 | 1.4%
CCOC(=O)c1[nH]c2c(c1C)C(=O)CC(c1ccc(N(C)C)cc1)C2 (configuration not stated) | 1%
O=C(CSc1nnc(-c2cccs2)n1-c1ccccc1)NCc1ccco1 | -1.7%
Cc1cc(C)nc(NC(=O)C(C)N2C(=O)c3ccccc3C2=O)n1 (configuration not stated) | -2.7%
Cc1ccc(S(=O)(=O)N2CCCC2CO)cc1 (configuration not stated) | -3.1%
COCCn1c(SCC(=O)Nc2cc(Cl)ccc2OC)nc2c(c1=O)SC(C)C2 (configuration not stated) | 6.8%
CCCCC(=O)Nc1ccc(C(=O)NCCCn2ccnc2)cc1 | 57% (active)
COc1cc(NS(=O)(=O)c2ccc(NC(C)=O)cc2)cc(OC)c1 | 37.3% (active)
COCCNCCOCCOc1cccc(OC)c1 | 5.4%
COc1ccc2[nH]c3ccc(OC)cc3c2c1 | -4.4%
CN(C)CCCn1c(N)c(C#N)c2nc(C#N)c(C#N)nc21 | 1.9%

Compound | inhibition
COc1ccc(S(=O)(=O)N2CCOCC2)cc1C(=O)Nc1nc2ccccc2s1 | -2.5%
CCOC(=O)CSc1nnc(-c2cccc(Br)c2)o1 | -6.1%
CCOC(=O)CSC1=C(C#N)C(c2sccc2C)CC(=O)N1 (configuration not stated) | 93.2% (active)
CCOc1ccc(Nc2oc(Cc3ccccc3)nc2C#N)cc1 | -0.9%
Cc1oc(C)c(C(=O)NCCCC(=O)O)c1C(=O)NCCCC(=O)O | -3.9%
CCN(CC)S(=O)(=O)c1cccc(C(=O)Nc2ccccc2)c1 | 29.7% (active)
NC(=O)CSC1=Nc2ccccc2C2=NC(CCC(=O)NCc3ccc(F)cc3)C(=O)N12 (configuration not stated) | 4.5%
CC(Nc1nc(N2CCCC2)nc2ccccc12)c1ccccc1 (configuration not stated) | 4.2%
COc1ccc(NS(=O)(=O)c2ccc(NC(C)=O)cc2)cc1OC | 31.3% (active)
Cc1cccc(NC(=O)COc2ccccc2C)n1 | 8.1%
COc1ccc(CCNS(=O)(=O)c2ccc(C(=O)NCc3ccco3)cc2)cc1OC | 0.2%
CS(=O)(=O)N1CCN(C(=O)c2cc3ccccc3oc2=O)CC1 | -5.4%
C=CCSc1nc2c(c(=O)[nH]1)C(C(C)C)C(C#N)=C(N)O2 (configuration not stated) | 0.8%
O=C1CCC(Cc2ccccc2)N1 (configuration not stated) | 0.5%
CC1(C)CC(=O)C(C=NCCC2=CCCCC2)=C(O)C1 | 2%
Cn1c(=O)cc(OCCCC(=O)N2CCN(Cc3ccc4c(c3)OCO4)CC2)c2ccccc21 | 1.1%
COc1ccc(OC)c2c1sc(=NC(=O)CN1C(=O)CCC1=O)n2C | 1.4%
CN(C)S(=O)(=O)c1cccc(C(=O)Nc2cccnc2)c1 | -3%
Cc1cccc(-n2c(N)c(C(=O)N3CCN(C)CC3)sc2=S)c1 | 2.6%
CN(C)c1ccnc2sc3c(=O)n(Cc4ccccc4)cnc3c12 | 14.6%
CC(C)C1N=C2c3ccccc3N=C(SCC(=O)c3ccc(O)c(O)c3)N2C1=O (configuration not stated) | 50.8% (active)
CC(C)NS(=O)(=O)c1ccc(NC(=O)c2cccnc2)cc1 | 0.7%
